Compound activity (PubChem BioAssay)
Cycloheximide cs = counter-screen for Shiga toxin inhibitors: cycloheximide protein synthesis inhibition; 300,000 tested, 12% active; cell reporter, cycloheximide protein synthesis inhibition counterscreen; max response, %; in the data active means max response mostly above about 13%, no sharp cut-off; inactive means mostly below about 14%; further: read at 38.3 µM for the half of the compounds with a filed dose
NS1 inh = inhibitors of influenza NS1 protein function; Potency, µM (series often up to 46.1 µM); 270,000 tested, 0.4% active; calls by dose curve; further: actives are rising curves; nearly all actives have a fitted effect of over 50% in size
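In this qHTS, NS1 from influenza A is expressed in budding yeast, where it slows growth. Cells are switched from glucose to 2% galactose medium (pH 6.0, -URA), treated with compound, and growth recovery is read at OD600.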
Sm TGR inh = inhibitors of Schistosoma mansoni thioredoxin glutathione reductase; purified TGR, DTNB reduction, TNB absorbance 405 nm; 360,000 tested, 3% active; Q962Y6; Potency, µM (doses to about 114 µM), hits mostly inhibitors; further: nearly all actives have a fitted effect of over 60% in size
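First, TGR (20 nM dispensed) and NADPH were mixed with compound. Second, a 15 min room-temperature incubation followed. Third, further NADPH and then DTNB were added to start the reaction. Finally, TNB absorbance was monitored kinetically.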
Pf growth 48h = P. falciparum growth inhibition at 48 hours (one generation); Potency, µM (highest dose often 28.7 µM), most hits filed as inhibitors; AID 504832; P. falciparum luciferase growth in erythrocytes, 48 h; 310,000 tested, 5.9% active
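Growth was read as firefly luciferase luminescence after a 48 h, 37 C, 5% CO2 exposure of compounds to reporter-bearing P. falciparum cultures (0.1% parasitemia, 2% hematocrit final) in Albumax-supplemented RPMI 1640.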
Pf growth 96h = P. falciparum growth inhibition at 96 hours; 320,000 tested, 6.9% active; Potency, µM (highest dose often 28.7 µM), usual class: inhibitors; P. falciparum luciferase reporter growth, 96 h
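Luminescence readout: decreased luciferase signal marks inhibited growth of reporter-expressing P. falciparum in infected red cells (2% hematocrit, 0.05% parasitemia final), exposed to compound two generations (96 h, 37 C, 5% CO2).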
Shiga toxin inh = inhibitors of Shiga toxin in Vero cells | 290,000 tested, 9.2% active | inhibition, % at 38.7 µM | Vero cells, Shiga toxin protein synthesis inhibition reporter; in the data active means inhibition mostly above about 28%, no sharp cut-off; inactive means mostly below about 43%
A number is an active result; n = inactive; u = inconclusive; x = no result shown; [ ] = another dose, or the depositor's remark. Sampled rows, rich in hits. Any-hit rate of the full collection: about 21%. Unless noted, the call rests on the fitted dose curve; in most records, active means well fitted curve in the direction sought with a large enough effect; inconclusive means small, poorly fitted or top-dose-only effect, or another doubt; inactive means no such curve, though single readings can be large; an effect the other way counts as inactive or inconclusive.

SMILES	Cycloheximide cs	NS1 inh	Sm TGR inh	Pf growth 48h	Pf growth 96h	Shiga toxin inh
CCN1CCN(S(=O)(=O)c2ccc(OC)cc2)CC1	n	n	n	n	u	n
CC[C@H](C)[C@H](NC(=O)[C@H](Cc1ccccc1)NC(=O)[C@H](CCC(=O)O)NC(=O)[C@H](CCCCN)NC(=O)[C@H](C)NC(=O)[C@H](C)NC(=O)[C@H](CCC(N)=O)NC(=O)CNC(=O)[C@H](CCC(=O)O)NC(=O)[C@H](CC(C)C)NC(=O)[C@H](Cc1ccc(O)cc1)NC(=O)[C@H](CO)NC(=O)[C@H](CO)NC(=O)[C@@H](NC(=O)[C@H](CC(=O)O)NC(=O)[C@H](CO)NC(=O)[C@@H](NC(=O)[C@H](Cc1ccccc1)NC(=O)[C@@H](NC(=O)CNC(=O)[C@H](CCC(=O)O)NC(=O)[C@H](C)NC(=O)[C@@H](N)Cc1cnc[nH]1)[C@@H](C)O)[C@@H](C)O)C(C)C)C(=O)N[C@@H](C)C(=O)N[C@@H](Cc1c[nH]c2ccccc12)C(=O)N[C@@H](CC(C)C)C(=O)N[C@H](C(=O)N[C@@H](CCCCN)C(N)=O)C(C)C	n	x	x	x	x	n
O=C(COC(=O)COc1ccc(Br)cc1)Nc1ccc2c(c1)OCCO2	x	x	n	n	n	x
CCN1C(=O)c2cccc3c(NC(=O)c4ccc5c(c4)OCCO5)ccc1c23	13	n	n	n	u	n
CCOc1ccc(NC(=O)CC2C(=O)NCCN2C(=O)Nc2ccccc2)cc1 (configuration not stated)	n	n	n	n	15µM	n
COc1ccc(-c2nn(CCC#N)cc2C=C(C#N)C#N)cc1	n	n	25µM	n	n	n
Cc1ccc(C(=O)Oc2cccc(-n3cnnn3)c2)cc1	40.0	n	n	n	n	57.2
CCC(C)C(=O)Nc1ccc(OC)cc1[N+](=O)[O-] (configuration not stated)	n	n	n	n	n	n
COc1ccc(-n2ncc(C(=O)NCCN3CCOCC3)c2C2CCN(C(=O)OC(C)(C)C)CC2)cc1	x	x	n	x	x	x
O=S(=O)(NCCNc1ncc(C(F)(F)F)cc1Cl)C(F)(F)F	n	n	x	n	n	57.0
CCOC(=O)c1cc(C)n(CCc2cnc[nH]2)c1C	14.7	n	n	13.1µM	u	n
COc1cc(N/C(N)=N/c2nc(C)cc(C)n2)cc(OC)c1	n	n	n	u	10.4µM	n
O=S1(=O)CCOCCN1Cc1ccc(Cl)cc1Cl	n	n	u	n	u	n
O=C(CCC1N=C2c3ccccc3N=C(SCc3ccccc3Cl)N2C1=O)N1CCN(c2ccccc2)CC1 (configuration not stated)	x	x	n	x	x	x
Cc1ccc(C)c(N2CCN(CC(=O)Nc3ccc([N+](=O)[O-])cc3C(=O)Nc3ccccc3F)CC2)c1	n	n	n	u	2.3µM	n
CCOc1ccccc1-c1c2cc(O)c(=O)cc-2oc2cc(O)c(O)cc12	n	u	44.7µM	13.1µM	n	n
CC1=NN(C(C#N)c2ccc(F)cc2)C(c2ccccc2)C1 (configuration not stated)	n	u	n	n	14.7µM	n
Cc1cc(S(=O)(=O)N2CCN(C(=O)CCC(=O)N3CCOCC3)CC2)ccc1Br	n	n	n	n	n	n
O=C(O)CCSc1nnc(COc2cccc3ccccc23)n1-c1cccc(Cl)c1	n	x	n	u	n	n
CCCCCCCNC(=O)C1(CC2CC(c3ccc(Cl)cc3)=NO2)CCN(C(=O)c2cc(OCC)c(OCC)c(OCC)c2)CC1 (configuration not stated)	n	u	n	1.2µM	0.33µM	n
CC1=C(C(=O)Nc2ccc(C)cc2Cl)C2(CCCCC2)OC1=O	x	x	n	x	x	x
COCCCn1c(C(=O)N2CC(C)OC(C)C2)cc2c(=O)n3ccccc3nc21 (configuration not stated)	n	n	n	n	n	n
COc1ccc(CC(=O)NNS(=O)(=O)c2ccccc2[N+](=O)[O-])cc1	n	n	n	n	4.7µM	n
COc1ccccc1NS(=O)(=O)c1cccc(NC(=O)Nc2ccc(Cl)cc2)c1	n	n	n	u	10µM	n
Cc1cc(/C=C(\C#N)C(=O)N2CCCCC2)cc(C)c1O	n	n	n	n	n	50.7
SMILES	Cycloheximide cs	NS1 inh	Sm TGR inh	Pf growth 48h	Pf growth 96h	Shiga toxin inh
COC(=O)[C@]1(C)CCC[C@@]2(C)C3CC[C@]4(OC(C)=O)C[C@@]3(CCC21)CC4=O (some centres not stated)	x	x	n	u	u	x
CC(C)(C)c1cc(C(=O)O)n(Cc2ccc(Cl)cc2Cl)n1	n	n	n	n	n	n
COc1cccc(NC(=O)Nc2ccc(C)c(Cl)c2)c1	45	n	n	n	n	78
Cc1c(C(=O)N2CCCCCC2)c(S(=O)(=O)Nc2cccc(C#N)c2)c(C)n1C	x	x	n	x	x	x
Nc1ccc(Oc2ccc3c(c2)OCO3)cc1	n	x	n	n	u	n
CC(=O)Nc1ccc(/C=N/N2C(C)CCCC2C)cc1 (configuration not stated)	16	x	n	n	n	n
COc1ccc(S(=O)(=O)NCC(c2ccco2)N2CCN(c3ccc(F)cc3)CC2)cc1C (configuration not stated)	x	x	n	x	x	x
CCC1=C2CC[C@H]3C(=O)N(C)C(=O)[C@H]3[C@H]2[C@@]2(Cc3ccccc3)C(=NCCOC)OC(=O)N2C1=O	n	n	n	n	n	n
CC1CCN(C(=O)C2CCN(S(=O)(=O)c3ccc(-n4cnnn4)cc3)CC2)CC1	n	n	n	n	3.7µM	n
O=C(Nc1ccc2c(c1)OCCO2)C1CCN(C(=O)c2ccc([N+](=O)[O-])cc2)CC1	n	u	x	n	n	n
CCOC(=O)Cn1c(=O)cc(C(F)(F)C(F)(F)F)c2c(C)nn(CC)c21	x	x	n	x	x	x
O=C(CN1CCN(C(=O)c2ccco2)CC1)N1CCc2[nH]c3ccccc3c2C1	n	n	20µM	n	n	n
COc1ccc(CC(=O)NCC(=O)N/N=C/c2sccc2C)cc1	n	n	n	n	n	n
CCOC(=O)c1[nH]c(C)c(C(=O)OC)c1C	13	n	n	n	n	n
CC(=O)Nc1cccc(NC(=O)CSc2nnnn2C)c1	n	n	n	n	u	n
Cc1ccc(C(=O)NCCc2nnc3ccc(SCC(=O)NCc4ccc(F)cc4)nn23)cc1	n	n	n	n	9.28µM	n
COc1ccc(NC2=C(NCCO)C(=O)c3ccccc3C2=O)cc1	53	n	n	7.4µM	u	81
O=C(CN1C(=O)S/C(=C/c2ccc(N3CCOCC3)cc2)C1=O)N1CCOCC1	17.4	n	n	n	n	35.6
CC(C)[C@@H](C(=O)N[C@@H](Cc1ccccc1)C(=O)O)N1C(=O)N2CCc3c([nH]c4ccccc34)[C@@]2(C)C1=O	n	u	n	u	n	n
Cc1ncc(CO)c2c1Oc1nc(-c3ccc(Cl)cc3)nc(SCC(=O)N3CCCCC3)c1C2	x	x	39.8µM	x	x	x
Cc1cc(C)c(-c2cc(C(F)(F)F)no2)c(=O)[nH]1	n	n	n	n	12µM	n
Cc1ccccc1-c1noc(-c2ccccc2C(=O)NCC2CCCO2)n1 (configuration not stated)	n	n	n	n	n	n
CCC(=O)N1c2ccccc2CC1C(=O)NCCc1cc(OC)c(OC)c(OC)c1 (configuration not stated)	x	x	n	x	x	x
O=C(CN1C(=O)c2ccccc2C1=O)Nc1sc2c(c1C(=O)NCC1CCCO1)CCC2 (configuration not stated)	n	n	79.4µM	n	n	n
CC(=O)N1N=C(c2ccc(C)o2)CC1c1ccc(Br)cc1 (configuration not stated)	42.6	n	n	n	n	87.1
SMILES	Cycloheximide cs	NS1 inh	Sm TGR inh	Pf growth 48h	Pf growth 96h	Shiga toxin inh
O=C(Nc1ccc(F)cc1F)Nc1csc2ccccc12	41.9	n	n	4.65µM	u	117.2
COc1cc(/C=N/NC(=O)CC2(C)OCCCO2)ccc1OCc1ccccc1	23.0	n	n	n	n	n
Cc1ccoc1C(=O)Nc1cccc2ccccc12	30.8	n	n	n	n	n
CCN(CC)S(=O)(=O)c1ccc(N2CCCCC2)c(NC(=O)/C=C/c2cc(OC)c(OC)c(OC)c2)c1	n	u	n	u	10.4µM	n
Cc1ccc(-[n+]2cc(=O)o[nH]2)cc1	x	n	x	x	x	x
CCCC(=O)OC(C(=O)Nc1cc(C(F)(F)F)ccc1Cl)c1ccccc1 (configuration not stated)	n	n	n	13µM	13µM	n
Cn1c(-n2cccc2)c(-c2c(-c3ccccc3)[nH]c3c2c(=O)n(C)c(=O)n3C)c(=O)n(C)c1=O	x	x	n	x	x	x
COc1ccc(NC(=O)CSc2nc(N)c3cc4c(nc3n2)CC(C)(C)OC4)cc1	n	n	n	n	n	n
O=C(O)CCc1ccc(-c2cccs2)n1NC(=O)c1ccc(Cl)cc1	n	u	50.1µM	n	n	n
CCCCn1c(=O)c2oc3ccccc3c2n(CC(=O)Nc2cc(C)ccc2C)c1=O	x	x	n	x	x	x
CCC(C)N(C(=O)CSc1nnc(-c2cccs2)n1C1CC1)C1CCS(=O)(=O)C1 (configuration not stated)	x	x	n	n	n	x
